This note sets out measurements from PubChem BioAssay AID430 (Sanford-Burnham Center for Chemical Genomics, 2006).

Among all 63,000 compounds or so, about 1,100 (1.7%) were called active. Cut-off read from the data, not from the text of the source: active = cytotoxicity above about 50%; inactive = the rest. What follows is part of a selection rich in actives, with near analogues and random picks from the rest. Potency and affinity values are given separately.

This assay is described as follows: cytotoxicity in HPDE-C7 cells, cell-based, fluorescence, HTS (AID 430).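 Note: cells exposed to compound for 48 hours before viability readout; 0% = vehicle and 100% = reference cytotoxic drug.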 The following applies: HPDE-C7 pancreatic duct cells viability, at 10 µM, hits give high values.
For the molecule `O=c1cc(-c2ccccc2)[nH]c2nc3ccccc3n12`, the cytotoxicity is 34.3% (inactive).

`O=C(Nc1nc2ccccc2[nH]1)c1ccc(F)cc1`: the cytotoxicity was -12.8% (inactive).

For `COc1cccc(N2CC(O)=C(c3nc4ccccc4c(=O)[nH]3)C2=N)c1`, the cytotoxicity was 54.2% (active).

Consider `C/C(=N\O)C1/C(=N/O)CC2C1C2(C)C` (stereo unspecified), for which the cytotoxicity was -4.3% (inactive).

In the case of `Cc1csc(NC(=O)c2sc3nc(-c4cccs4)ccc3c2N)n1`, the cytotoxicity is 60.5% (active).

Take `CCOC(=O)Cc1nnc2c(Nc3ccc(Cl)cc3)nc3nonc3n12`: the cytotoxicity was 68.3% (active).

`O=C(c1ccco1)N1CCN(Cc2ccc(Cl)cc2)CC1`: the cytotoxicity is -3.7% (inactive).

As to `CCOC(=O)c1sc(NC(=O)CSc2ncn(-c3ccccc3)n2)nc1C`, the cytotoxicity was 70.4% (active).

Regarding `CCOC(=O)c1sc(NC(C)=O)c(C(=O)OCC)c1C`, the cytotoxicity is 4.3% (inactive).

For `CCOc1ccc(NS(=O)(=O)c2cc(Cl)ccc2OC)cc1`, the cytotoxicity was -8.2% (inactive).

Regarding `Cc1cc(C)c2c(c1)-c1c(ssc1=S)C(C)(C)N2C(=O)CSc1nncn1C`, the cytotoxicity is 56.7% (active).

For `COc1ccc(C(=O)Oc2ccc3c(c2)OCO3)cc1OC`, the cytotoxicity was -13.3% (inactive).

As to `CCN(CC)c1ccc(NC(=O)c2cccc(OC)c2)c(C)c1`, the cytotoxicity was 39.6% (inactive).

On to `Cc1noc(C)c1S(=O)(=O)N(CC(=O)N1CCn2c1nc1ccccc12)c1ccc(C(C)C)cc1`, for which the cytotoxicity was 8.7% (inactive).

As for `CNC(=O)/C(=N\O)c1ccccc1`, the cytotoxicity is -14.1% (inactive).

As to `COc1ccc(-c2cc(C(=O)N3CCN(c4ccccn4)CC3)c3ccccc3n2)cc1`, the cytotoxicity was 32% (inactive).

In the case of `Cc1ccc(NCC(O)C(O)C(O)CO)cc1C` (stereo unspecified), the cytotoxicity is 53.3% (active).

Regarding `COc1ccc(C(=O)c2ccc(N(C)C)cc2)c(OC)c1`, the cytotoxicity was 68.7% (active).

On to `CCOC(=O)N1CCN(S(=O)(=O)c2ccc(C(=O)Nc3nc4ccc(F)cc4s3)cc2)CC1`, for which the cytotoxicity was -8% (inactive).

In the case of `CCOC(=O)c1c(C)n(C)c2cc(Br)c(C(=O)OC)cc12`, the cytotoxicity is 9.9% (inactive).

Take `CCSc1nc2c(c(=O)[nH]1)C(c1cccnc1)C(C(=O)OC)=C(C)N2` (stereo unspecified): the cytotoxicity is -19% (inactive).

On to `COC(=O)c1ccccc1NC(=O)CN1CCN(C(=O)c2ccco2)CC1`, for which the cytotoxicity is 4.2% (inactive).

Turning to `CCCn1c(NCc2ccco2)nc2ccccc21`, the cytotoxicity was 2% (inactive).

Take `CC(C)OCCCNc1ncnc2c1cnn2-c1ccccc1`: the cytotoxicity is 26.6% (inactive).

`Cc1ccc(S(=O)(=O)Nc2ccc3c(c2)nc2n3CCN(Cc3ccccc3)C2)cc1`: the cytotoxicity is 10.2% (inactive).

Turning to `COc1ccc(-n2c(Cc3cccn3C)nnc2SCC(=O)NCC2CCCO2)cc1` (stereo unspecified), the cytotoxicity was -8.1% (inactive).

Consider `CN(C)c1nc(SCCOC(=O)Nc2ccccc2)nc(N(C)C)n1`, for which the cytotoxicity was 19.3% (inactive).

In the case of `CCCc1cc(C(=O)Nc2sc(C(C)=O)c(C)c2C(=O)OCC)no1`, the cytotoxicity was -5.5% (inactive).

With `Cc1ccccc1NC(=O)c1nc[nH]c1C(=O)NCc1ccccc1`, the cytotoxicity was -22.2% (inactive).

For `COc1ccccc1N1CCN(C(=O)N2CCOCC2)CC1`, the cytotoxicity is -6.9% (inactive).

With `COc1ccc(C2c3c(-c4ccccc4O)n[nH]c3C(=O)N2CCc2ccc(OC)c(OC)c2)cc1` (stereo unspecified), the cytotoxicity was 36.9% (inactive).

For `Cc1cc(NC(=O)COC(=O)c2cccc(S(=O)(=O)N3CCOCC3)c2)no1`, the cytotoxicity was -14.7% (inactive).

On to `COc1ccc2nc(NC(=O)Cc3ccc(OC)c(S(=O)(=O)N4CCOCC4)c3)sc2c1`, for which the cytotoxicity was 13.1% (inactive).

As to `c1cn2c(NC3CCCC3)c(-c3ccc(N4CCOCC4)cc3)nc2cn1`, the cytotoxicity was 2.8% (inactive).

Regarding `O=C(O)C1C2C=CC3(CN(CC(O)COc4ccccc4)C(=O)C13)O2` (stereo unspecified), the cytotoxicity was -8.7% (inactive).

Consider `COc1ccc(-c2cc(C(F)(F)F)n3ncc(C(=O)O)c3n2)cc1OC`, for which the cytotoxicity was 2% (inactive).

On to `O=C(Nc1cccnc1)c1ccc(Cl)c(S(=O)(=O)N2CCCCCC2)c1`, for which the cytotoxicity was 12.4% (inactive).

Consider `CCCn1c(CN2CCN(C(=O)OCC)CC2)nc2c1c(=O)n(C)c(=O)n2C`, for which the cytotoxicity is -8.2% (inactive).

As for `O=C(c1ccco1)N(CCCN1CCOCC1)c1nc(-c2ccc(F)cc2)cs1`, the cytotoxicity was 11.3% (inactive).

Take `Cc1oc(-c2cccc(Cl)c2)nc1CN1CCC(C(=O)N2CCN(c3ccccn3)CC2)CC1`: the cytotoxicity is 15.5% (inactive).

Regarding `CC(=O)N(CC(=O)Nc1nn(-c2ccccc2)nc1C(N)=O)Cc1ccccc1`, the cytotoxicity was -8.2% (inactive).

As to `C=CCn1c(=N)n(CC(=O)O)c2ccccc21`, the cytotoxicity was -15.2% (inactive).

Consider `COc1ccc(Nc2cc(C(=O)NCCCN3CCN(C)CC3)c3ccccc3n2)c(OC)c1`, for which the cytotoxicity was 2% (inactive).

For the molecule `Cn1c(-c2ccc(F)cc2)cnc1NCc1ccccc1`, the cytotoxicity was -16.5% (inactive).

As for `CC1CCCN(S(=O)(=O)c2cc(Cl)ccc2Cl)C1` (stereo unspecified), the cytotoxicity is -32.2% (inactive).

On to `O=C(COC(=O)C1(c2ccccc2F)CCCC1)NC1CCS(=O)(=O)C1` (stereo unspecified), for which the cytotoxicity was -14.8% (inactive).

For `COc1ccc(NC(=O)CSc2nnc(-c3ccco3)n2C)cc1`, the cytotoxicity was -10.6% (inactive).

For the molecule `Cc1ccc(S(=O)(=O)C(C#N)c2nc3ccccc3nc2N2CCCC2)cc1` (stereo unspecified), the cytotoxicity was 23.3% (inactive).

For `CCn1c2ccccc2c2cc(Nc3cc(C)nc4ncnn34)ccc21`, the cytotoxicity was 64.5% (active).

`Cc1c(-c2ccccc2)nc(N)c(C#N)c1-c1ccco1`: the cytotoxicity was -4.2% (inactive).

With `COC(=O)Cc1cc(=O)n(-c2ccccc2)[nH]1`, the cytotoxicity was -18.7% (inactive).

Regarding `O=C(Nc1nnc(C2CC2)o1)c1ccc(S(=O)(=O)N2CCCc3ccccc32)cc1`, the cytotoxicity was 73.6% (active).

Consider `COc1cccc(CC(NC(C)=O)C(=O)NC2CCN(c3nc(C)cc(C)c3C#N)CC2)c1` (stereo unspecified), for which the cytotoxicity was 8.9% (inactive).

For the molecule `Cc1nc(Sc2nnnn2-c2ccccc2)c(C#N)c(C)c1C`, the cytotoxicity was -11.7% (inactive).

Consider `CC(C)Cn1c(CN2CCN(c3ccccc3F)CC2)nc2c1c(=O)[nH]c(=O)n2C`, for which the cytotoxicity was -0.6% (inactive).

With `COc1ccccc1C1CC(=O)Nc2cc3c(cc21)OCCO3` (stereo unspecified), the cytotoxicity is 54.4% (active).

Turning to `CC1(C)Cc2c(c(=S)nc(-c3ccccc3)n2CCN2CCOCC2)CO1`, the cytotoxicity is -21.2% (inactive).

In the case of `CCCc1nc(SCC(=O)N2CCc3ccccc32)c2c(=O)n(C)c(=O)n(C)c2n1`, the cytotoxicity is 5.3% (inactive).

Consider `O=C1CC(N2CCN(c3nc4ccccc4s3)CC2)C(=O)N1Cc1cccs1` (stereo unspecified), for which the cytotoxicity was 12.3% (inactive).

For `COCCCN(C(=O)Nc1ccccc1)C(C)c1ccncc1` (stereo unspecified), the cytotoxicity is 4.9% (inactive).

In the case of `CCc1ccccc1-n1cnc2cc(C(=O)O)ccc21`, the cytotoxicity is -20.8% (inactive).

Take `CCOc1ccc(NS(=O)(=O)c2ccc(NS(C)(=O)=O)cc2)cc1`: the cytotoxicity was -4.7% (inactive).

As for `Cc1[nH]c2ccc(-c3nnc(SCC(=O)c4ccc(F)cc4)o3)cc2c1C`, the cytotoxicity is 1.7% (inactive).

In the case of `COC(=O)c1ccccc1S(=O)(=O)N(Cc1cc2ccc(OC)cc2[nH]c1=O)CC1CCCO1` (stereo unspecified), the cytotoxicity is -2% (inactive).

For the molecule `O=C(C1=C(O)C(=O)N(c2ncccn2)C1c1ccc(Cl)c(Cl)c1)c1ccco1` (stereo unspecified), the cytotoxicity was 7.8% (inactive).

Regarding `O=C(Nc1ccc2c(c1)OCO2)C(c1ccccc1)N1CCCCC1` (stereo unspecified), the cytotoxicity was -14% (inactive).

As for `Cc1cc(NC(=O)CSc2nnc3c(C)cc4c(C)ccc(C)c4n23)no1`, the cytotoxicity was 64.6% (active).

For `Cc1ccc(OCC(=O)N2CCN(C(=O)Cc3ccccc3)CC2)cc1`, the cytotoxicity was -0.3% (inactive).

As to `CCN(C(=O)CCS(=O)(=O)c1ccc(Br)cc1)c1ccc2c(c1)OCO2`, the cytotoxicity is 8.6% (inactive).

For the molecule `Cc1nc2ccccc2c2oc(C(=O)NCc3ccccn3)cc12`, the cytotoxicity is 4.5% (inactive).

For `Cn1ccnc1Sc1nnnn1-c1ccccc1`, the cytotoxicity was -14.7% (inactive).

As for `Cc1ccc2nc3sc(C(=O)N4CCOCC4)c(N)c3cc2c1`, the cytotoxicity is 2.9% (inactive).

Turning to `CCCn1c(NC(=O)c2ccc(Cl)c(S(=O)(=O)N3CCCC3)c2)nc2ccccc21`, the cytotoxicity was 16.1% (inactive).

Regarding `CC(=O)c1cccc(NC2c3ccccc3C(=O)N2Cc2ccc3c(c2)OCO3)c1` (stereo unspecified), the cytotoxicity was 11.4% (inactive).

For `CCC(CC)C(=O)Nc1nnc(-c2cccs2)s1`, the cytotoxicity was 5% (inactive).

Turning to `COCc1cc(=O)[nH]c(Nc2nc(C)c3ccc(C)cc3n2)n1`, the cytotoxicity is 5.4% (inactive).

As for `Nc1nnc(SCc2ccc(F)cc2)s1`, the cytotoxicity is -16.7% (inactive).

Regarding `CCN(CC)CCNc1nc(-c2ccco2)c2c(c1C#N)CC(C)(C)OC2`, the cytotoxicity is -14.1% (inactive).

As for `OC(COCC1COc2ccccc2O1)CN1CCN(c2ccccn2)CC1` (stereo unspecified), the cytotoxicity was 6.2% (inactive).

`O=C1NC(c2cccs2)Nc2ccccc21` (stereo unspecified): the cytotoxicity is 5% (inactive).

Consider `Cc1ccccc1S(=O)(=O)Cc1ccc(C(=O)N2CCN(c3cccc(C)c3C)CC2)o1`, for which the cytotoxicity is 87.9% (active).

As to `COc1cc(NC(=O)Nc2ccccc2)c(OC)cc1NC(=O)CN1CCCCC1`, the cytotoxicity was 6.1% (inactive).

Regarding `COC(=O)c1[nH]c2c(c1C)C(=O)CC(c1ccccc1)C2` (stereo unspecified), the cytotoxicity is 45.6% (inactive).

Turning to `O=C(Nc1nnc(C2CCCCC2)s1)c1ccc(Br)s1`, the cytotoxicity is 7% (inactive).

Take `CN(C)Cc1c(O)ccc2occ(C(=O)c3ccccc3)c12`: the cytotoxicity is 6.4% (inactive).

For `CCC(=O)Nc1ccc(OC)cc1OC`, the cytotoxicity is -0.9% (inactive).

For the molecule `OCCN(CC(O)Cn1ccc2ccccc21)CC(O)Cn1ccc2ccccc21` (stereo unspecified), the cytotoxicity is -4.1% (inactive).

Regarding `Fc1cccc2sc(Nc3nnc(-c4ccccc4)o3)nc12`, the cytotoxicity was 53.3% (active).

On to `O=C(NCc1nc2ncc(Br)cc2[nH]1)c1ccccc1`, for which the cytotoxicity is -4.4% (inactive).

Turning to `Cc1cccc(NS(=O)(=O)c2cccs2)n1`, the cytotoxicity was -0.9% (inactive).

Turning to `CCOC(=O)CNC(=O)CSc1nc2cccnc2n1C`, the cytotoxicity is -7.9% (inactive).

With `CCOc1ccc(-c2n[nH]c(C)c2Oc2ccccc2OC)c(O)c1`, the cytotoxicity is -2.5% (inactive).

In the case of `CC1=C(C(=O)Nc2ccccc2)C(c2ccncc2)C(C#N)=C(SCC(=O)NC2CC2)N1` (stereo unspecified), the cytotoxicity was -16.3% (inactive).

In the case of `COc1ccc(NC(=O)CSc2nnc(-c3ccccn3)n2N)cc1`, the cytotoxicity was -17.7% (inactive).

`CSc1nc(SCC(=O)NCc2ccco2)c2c3c(sc2n1)CN(C)CC3`: the cytotoxicity was -9.6% (inactive).

Turning to `COc1ccccc1-c1nnc(Nc2nc3c(OC)cccc3s2)o1`, the cytotoxicity is 54.9% (active).
